Article PMC4336329 (PLoS ONE, 2015)
In all, about 310,000 compounds went through this assay and about 14,000 (4.5%) showed an effect of 50% or more. The effect is printed as a negative number. What follows is part of a selection rich in strong results, with near analogues and random picks from the rest.

Molecular target: human ether-à-go-go-related gene (hERG) potassium channel (human, UniProt Q12809)
Assay: primary screen, population patch clamp on CHO cells stably expressing hERG; higher = less effect of the substance
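Further: peak tail current of the secondary pulse compared with the same well before compound.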

Chain of human ether-à-go-go-related gene (hERG) potassium channel (Q12809 whole entry, looked up): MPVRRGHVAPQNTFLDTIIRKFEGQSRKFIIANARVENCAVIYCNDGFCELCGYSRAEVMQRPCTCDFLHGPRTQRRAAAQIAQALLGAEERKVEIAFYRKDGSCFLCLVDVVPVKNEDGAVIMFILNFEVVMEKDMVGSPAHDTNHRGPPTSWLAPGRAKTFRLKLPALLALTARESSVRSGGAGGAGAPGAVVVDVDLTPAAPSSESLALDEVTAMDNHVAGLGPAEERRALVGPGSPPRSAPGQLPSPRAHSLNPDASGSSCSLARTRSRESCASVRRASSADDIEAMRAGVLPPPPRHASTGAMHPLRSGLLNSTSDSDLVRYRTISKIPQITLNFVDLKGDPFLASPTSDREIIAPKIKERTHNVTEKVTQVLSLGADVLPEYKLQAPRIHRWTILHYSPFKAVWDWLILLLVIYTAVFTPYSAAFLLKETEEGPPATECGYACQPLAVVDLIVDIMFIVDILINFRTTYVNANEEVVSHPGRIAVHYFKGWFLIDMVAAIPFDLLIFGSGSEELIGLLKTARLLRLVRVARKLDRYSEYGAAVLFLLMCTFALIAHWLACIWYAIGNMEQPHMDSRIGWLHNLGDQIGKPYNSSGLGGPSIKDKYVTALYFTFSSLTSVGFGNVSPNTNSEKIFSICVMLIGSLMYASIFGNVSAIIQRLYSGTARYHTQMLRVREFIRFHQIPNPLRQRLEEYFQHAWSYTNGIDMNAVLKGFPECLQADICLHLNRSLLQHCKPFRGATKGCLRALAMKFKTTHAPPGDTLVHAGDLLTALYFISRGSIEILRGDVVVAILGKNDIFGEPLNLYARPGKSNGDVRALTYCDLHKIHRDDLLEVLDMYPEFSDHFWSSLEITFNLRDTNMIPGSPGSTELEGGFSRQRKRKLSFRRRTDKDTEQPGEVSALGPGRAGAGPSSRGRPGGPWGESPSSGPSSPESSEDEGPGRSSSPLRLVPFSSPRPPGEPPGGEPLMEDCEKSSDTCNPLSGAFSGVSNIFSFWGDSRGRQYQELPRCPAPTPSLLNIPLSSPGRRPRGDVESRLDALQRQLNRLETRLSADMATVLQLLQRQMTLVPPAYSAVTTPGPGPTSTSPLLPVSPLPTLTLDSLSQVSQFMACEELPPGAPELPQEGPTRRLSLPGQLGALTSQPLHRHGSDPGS

SMILES	hERG current change (%, negative = inhibition) at 10uM [%]
Cn1c(CC(=O)Nc2ccccc2)nnc1SCC(=O)NC1=NCCS1	12.7
c1ccc(Cc2noc(CN3CCN(C4CCc5ccccc5C4)CC3)n2)cc1 (centres unmarked)	-81.2
O=C1C=C(/C=C/c2ccccc2)C[C@@H](c2ccc3c(c2)OCO3)C1	20
Cc1nc(-c2ccc(Cl)cc2)sc1C1(C)CC(c2ccc(C#N)cc2)=NO1 (centres unmarked)	-29.2
O=C(O)CC1SC(N/N=C/c2ccc(Br)cc2)NC1=O (centres unmarked)	6.6
COc1ccc(C(CNC(=O)COc2ccccc2C)N2CCCCC2)cc1 (centres unmarked)	-20.7
Cc1cc(NC(=O)c2cnn3cccnc23)n(-c2ccccc2)n1	-61.8
CC(C)(C)OC(=O)N[C@H](Cc1ccccc1)C(=O)N1CCC(C(=O)O)CC1	9.08
COc1ccc(/C=N/Nc2cc(C)nc3c(C)cccc23)cc1	-57.5
c1ccc2c(Nc3ccc4c(c3)OCCO4)c3c(nc2c1)CCCC3	-92.4
COC(=O)CNc1cc(S(=O)(=O)N2CCCCC2)ccc1Oc1cccc(C)c1	-30.7
COc1ccc(NC(=O)C2CCCN(c3cnccn3)C2)c(OC)c1 (centres unmarked)	21.4
COc1ccc(-n2c(CNC(=O)c3cccs3)n[nH]c2=S)cc1	27.7
CCCCn1c(C(C)NC(=O)CC)nc2ccccc21 (centres unmarked)	-21.9
C/C(=N\NC(=O)CSc1nc2ccccc2s1)c1ccco1	0.0885
Cc1c(C(=O)N(C)CCC#N)oc2ccc(S(=O)(=O)N3CCOCC3)cc12	10.1
c1ccc(COCCN2CCN(CCOCc3ccccc3)CC2)cc1	-39.5
O=c1cc(CO)oc(C(Nc2ccccn2)c2ccccc2F)c1O (centres unmarked)	17.5
COC1c2ccccc2C(=O)N1Cc1ccc(F)cc1 (centres unmarked)	5.48
Cc1ccc(C(=O)C[n+]2cccc3ccccc32)cc1.[Br-]	-9.35
O=C(c1cc(COc2ccc3ncccc3c2)on1)N1CCC[C@H]1CO	4.88
CCOCCn1c(C(C)O)nc2ccccc21 (centres unmarked)	11.7

SMILES	hERG current change (%, negative = inhibition) at 10uM [%]
CN1CCN(c2nnc(-c3ccc(Cl)cc3)c3ccccc23)CC1	-45.7
Cc1nonc1NC(=O)CSc1nnc(-c2ccoc2C)n1-c1cccc(Cl)c1	-77.9
COCCCNCCCCSc1ccc(Cl)cc1	-37.9
CCC(=O)N1CCN(c2ccc(NC(=O)c3ccc(C#N)cc3F)cc2Cl)CC1	-7.73
CC(C)C(=O)N1CCC(n2nccc2NC(=O)CCc2ccccc2)CC1	18.7
Cc1cc(-c2ccccc2)cc(-c2ccccc2)[n+]1C.[Cl-]	-13.6
COc1cc(NC(=O)Cc2c(C(=O)O)n(C)c3ccccc23)cc(OC)c1OC	35
ClCc1csc(N/N=C/c2cccs2)n1	11.8
COc1ccc(-c2nc3ccccc3c(=O)n2-c2ccc(OC)cc2)cc1	-4.5
Cn1c(=O)n(Cc2ccc(Cl)cc2)c(=O)c2c1nc1n2CCN1Cc1ccco1	-21.5
NC(N)=NC(=O)c1nc(Cl)c(N2CCCCCC2)nc1N	-58.6
Cc1ccc(S(=O)(=O)N2CCN(CC(=O)N/N=C/c3ccco3)CC2)cc1	-33
CCc1ccc(NC(=O)CSc2nnc(C3CC3)n2CC2CCCO2)cc1 (centres unmarked)	-22.4
CC(=O)N1CCc2c(sc(NC(=O)C3CCCN3S(=O)(=O)c3cccs3)c2C(N)=O)C1 (centres unmarked)	-2.88
C=CCc1cccc(C=Nc2ccc(Br)cc2)c1O	-4.96
CN1CCN(c2nc(-c3ccc(Br)cc3)nnc2-c2ccccc2)CC1	-63.5
COc1ccc(C(C#N)C2(C)OCCO2)cc1OC (centres unmarked)	-4.08
O=C(CSc1nnc(Cc2cccs2)n1Cc1ccco1)Nc1cccc(Cl)c1	-13.9
COCCn1c(COc2ccc(OC)cc2)nc2ccccc21	-14.3
COc1cccc(N2CCN(Cc3nc(N)nc(Nc4ccccc4)n3)CC2)c1	-68
COc1ccc(NC(=O)CN(C)C(=O)C2CC(=O)N(Cc3ccc(C)cc3)C2)cc1 (centres unmarked)	4.41
CCC1CCCCN1Cc1nc(Cc2ccccc2Cl)no1 (centres unmarked)	-10.4
